# Laboratory results published in ChEMBL document CHEMBL3988442, “University of Dundee, Small-Polar-MMV Screening Library” (2021).
# Biological target: T1, Methionyl-tRNA synthetase, putative (Leishmania donovani (strain BPK282A1)) (UniProt E9BF75)
# T1 sequence (whole entry): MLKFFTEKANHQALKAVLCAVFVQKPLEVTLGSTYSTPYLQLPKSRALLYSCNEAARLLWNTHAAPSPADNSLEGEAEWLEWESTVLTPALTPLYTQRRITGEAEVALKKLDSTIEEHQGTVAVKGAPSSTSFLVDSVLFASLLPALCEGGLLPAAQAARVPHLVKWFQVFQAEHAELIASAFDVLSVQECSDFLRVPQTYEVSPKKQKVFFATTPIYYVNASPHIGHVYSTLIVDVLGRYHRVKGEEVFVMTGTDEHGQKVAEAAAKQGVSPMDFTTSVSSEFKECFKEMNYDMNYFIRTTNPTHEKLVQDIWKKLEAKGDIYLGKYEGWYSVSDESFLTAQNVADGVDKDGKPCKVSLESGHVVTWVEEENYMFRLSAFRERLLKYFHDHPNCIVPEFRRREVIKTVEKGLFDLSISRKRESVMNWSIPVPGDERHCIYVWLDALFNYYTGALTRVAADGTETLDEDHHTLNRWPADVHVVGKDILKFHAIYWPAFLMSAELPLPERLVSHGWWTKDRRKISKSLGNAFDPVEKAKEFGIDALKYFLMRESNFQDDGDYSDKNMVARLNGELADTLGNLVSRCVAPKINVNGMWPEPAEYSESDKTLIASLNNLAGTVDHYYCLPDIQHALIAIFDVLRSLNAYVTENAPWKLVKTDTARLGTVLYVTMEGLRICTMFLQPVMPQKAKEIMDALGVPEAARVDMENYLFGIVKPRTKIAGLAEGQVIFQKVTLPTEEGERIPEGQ
# Assay: Leishmania donovani Methionine tRNA synthetase (LdMetRS):v7. Dose response assay
# Assay type: functional
# Set-up: conc 80 nM, time 150 minutes
compound,measurement,setting,value
COCCNc1nc(-n2nc(C)cc2C)nc2sccc12,PXC50,"BOTTOM 2.201340626, HILLSLOPE 2.387703954, MAX_EFFECT 53.50877193, TOP 100.0",4.03
same,PXC50,MAX_EFFECT 36.45833333,< 4
COCCNc1nc(CN2CCCC2)nc2sc3c(c12)CCCC3,PXC50,MAX_EFFECT 13.54166667,< 4
same,PXC50,MAX_EFFECT 14.03508772,< 4
Cc1sc2nc(C(F)(F)F)nc(N3CCN(S(C)(=O)=O)CC3)c2c1C,PXC50,MAX_EFFECT 4.699738903,< 4
same,PXC50,MAX_EFFECT -2.872062663,< 4
COCCNc1nc(N2CCCC2)nc2sc3c(c12)CCCC3,PXC50,MAX_EFFECT 20.83333333,< 4
same,PXC50,MAX_EFFECT 36.40350877,< 4
CC(C)(C)c1nc(NCCO)c2c3c(sc2n1)CCCC3,PXC50,MAX_EFFECT 6.632653061,< 4
same,PXC50,MAX_EFFECT 7.323232323,< 4
Clc1cc(Cl)c2c(c1)NCCC2,PXC50,MAX_EFFECT 10.1511879,< 3
same,PXC50,MAX_EFFECT 15.01901141,< 3
Cc1nc(N2CCC3(CC2)OCCO3)c2c(-c3cccs3)csc2n1,PXC50,MAX_EFFECT 10.43256997,< 4
same,PXC50,MAX_EFFECT 13.35012594,< 4
FC(F)(F)c1nc(N2CCCC2)nc2c1CCCCC2,PXC50,MAX_EFFECT 2.290076336,< 4
same,PXC50,MAX_EFFECT 5.793450882,< 4
Cc1sc2nc(-c3cccs3)nc(NCCN3CCOCC3)c2c1C,PXC50,MAX_EFFECT 8.542713568,< 4
same,PXC50,MAX_EFFECT 8.5995086,< 4
CCc1nc(N2CCCC(C)C2)c2c3c(sc2n1)CCC3 (stereo not given),PXC50,"BOTTOM 6.332749468, HILLSLOPE 1.241583482, MAX_EFFECT 50.25125628, TOP 77.91036355",4.17
same,PXC50,MAX_EFFECT 49.87714988,< 4
Cc1sc2nc(CN3CCOCC3)nc(NC3CCS(=O)(=O)C3)c2c1C (stereo not given),PXC50,MAX_EFFECT 9.625668449,< 4
same,PXC50,MAX_EFFECT 10.38251366,< 4
O=C(NCC1(O)CCC(F)(F)CC1)c1cc(=O)c2cc(F)cc(O)c2o1,PXC50,MAX_EFFECT 4.030710173,< 4
same,PXC50,MAX_EFFECT 10.04784689,< 4
CCNc1nc(-c2ccc(C)cc2)cc(C(F)(F)F)n1,PXC50,MAX_EFFECT 4.797979798,< 4
same,PXC50,MAX_EFFECT 5.102040816,< 4
Fc1cccc(OC[C@@H]2CNCCO2)c1Oc1ccc(Cl)cc1,PXC50,MAX_EFFECT 6.609808102,< 4
same,PXC50,MAX_EFFECT 8.902691511,< 4
COc1ccc(-c2cc(C(F)(F)F)nc(N3CCCCC3)n2)cc1OC,PXC50,MAX_EFFECT 2.702702703,< 4
same,PXC50,MAX_EFFECT 3.015075377,< 4
Fc1cccc(OCc2cnc[nH]2)c1Oc1ccc(Cl)cc1,PXC50,MAX_EFFECT 12.57995736,< 4
same,PXC50,MAX_EFFECT 14.69979296,< 4
Cc1sc2nc(CN3CCOCC3)nc(NCCO)c2c1C,PXC50,MAX_EFFECT 7.650273224,< 4
same,PXC50,MAX_EFFECT 8.021390374,< 4
COc1ccc(-c2cc(C(F)(F)F)nc(N3CCN(C)CC3)n2)cc1,PXC50,MAX_EFFECT 16.41414141,< 4
same,PXC50,MAX_EFFECT 20.40816327,< 4
Cc1nc(NCCCN2CCC(O)CC2)c2c(-c3cccs3)csc2n1,PXC50,MAX_EFFECT 4.325699746,< 4
same,PXC50,MAX_EFFECT 7.808564232,< 4
CCOC(=O)N1CCN(c2nc(-n3nc(C)cc3C)nc3sc4c(c23)CCCC4)CC1,PXC50,MAX_EFFECT 10.41666667,< 4
same,PXC50,MAX_EFFECT 12.71929825,< 4
Cc1nc(NCCCS(N)(=O)=O)c2c(-c3cccs3)csc2n1,PXC50,MAX_EFFECT 6.297229219,< 4
same,PXC50,MAX_EFFECT 6.870229008,< 4
CNC(=O)CN(C)c1nc(-c2cccs2)nc2sc(C)c(C)c12,PXC50,MAX_EFFECT 6.801007557,< 4
same,PXC50,MAX_EFFECT 6.870229008,< 4
Clc1ccccc1CN1CCc2nc(Nc3ccccc3)ncc2C1,PXC50,MAX_EFFECT 23.92344498,< 4
same,PXC50,MAX_EFFECT 25.2285192,< 4
Cc1cc(C)n(-c2nc(N(C)C)c3c4c(sc3n2)CCCC4)n1,PXC50,"BOTTOM 3.265302341, HILLSLOPE 1.809282706, MAX_EFFECT 78.125, TOP 100.0",4.28
same,PXC50,"BOTTOM 6.620107204, HILLSLOPE 2.145601955, MAX_EFFECT 79.8245614, TOP 100.0",4.28
OB1OCc2cc(Cl)ncc21,PXC50,MAX_EFFECT 7.762557078,< 4
same,PXC50,MAX_EFFECT 14.1509434,< 4
FC1(F)CCN(Cc2ccncc2)CC12CCN(c1cccnc1)C2 (stereo not given),PXC50,MAX_EFFECT 5.981308411,< 4
same,PXC50,MAX_EFFECT -0.453514739,< 4
CCOC(=O)CCN(C)c1nc(C)nc2sc(-c3ccccc3)cc12,PXC50,MAX_EFFECT 45.45454545,< 4
same,PXC50,MAX_EFFECT 46.44808743,< 4
COc1ccc2c(c1)COB2O,PXC50,MAX_EFFECT 5.094339623,< 4
same,PXC50,MAX_EFFECT 9.589041096,< 4
CCc1nc(N2CCN(c3ccccn3)CC2)c2c3c(sc2n1)CCC3,PXC50,MAX_EFFECT 39.95098039,< 4
same,PXC50,MAX_EFFECT 40.86538462,< 4
CN(C(=O)c1ccc2ccc(N3CCN(S(C)(=O)=O)CC3)n2c1)C1CCCC1,PXC50,"BOTTOM 0.289643944, HILLSLOPE 2.293493597, MAX_EFFECT 58.37320574, TOP 59.73308371",5.01
same,PXC50,"BOTTOM 8.176661161, HILLSLOPE 2.054643886, MAX_EFFECT 62.15722121, TOP 64.55497205",4.82
